PubChem BioAssay (NCI)
The panel holds about 83,000 compounds, 20% with a hit somewhere; the sample as a whole holds those more often.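 48-hour exposure, single concentration, 96-well plates; percent growth endpoint where 0 means no net growth. Active: below 10.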 A number with no mark means an inactive call. Calls of active or inactive are those of the source.

Columns and labels:
Assay in all cases: NCI-60 one-dose screen, 48 h (100 = growth as untreated, 0 = no growth, -100 = all killed)
Conditions in all cases: 10 µM unless noted
NCI-H23 lung = test system: NCI-H23 lung
NCI-H226 lung = test system: NCI-H226 lung
NCI-H322M lung = test system: NCI-H322M lung
HOP-62 NSCLC = test system: HOP-62 NSCLC
NCI-H460 lung = test system: NCI-H460 lung
HOP-92 NSCLC = test system: HOP-92 NSCLC
NCI-H522 lung = test system: NCI-H522 lung
A549/ATCC NSCLC = test system: A549/ATCC NSCLC
786-0 renal = test system: 786-0 renal
COLO 205 colon = test system: COLO 205 colon
DU-145 prostate = test system: DU-145 prostate
K-562 leukemia = test system: K-562 leukemia
MALME-3M melanoma = test system: MALME-3M melanoma
MDA-MB-231 breast = test system: MDA-MB-231 breast
RXF 393 renal = test system: RXF 393 renal
SF-268 CNS = test system: SF-268 CNS
SF-295 CNS = test system: SF-295 CNS
SF-539 CNS = test system: SF-539 CNS
UACC-257 melanoma = test system: UACC-257 melanoma
M14 melanoma = test system: M14 melanoma

SMILES | growth (NCI-H23 lung) | growth (NCI-H226 lung) | growth (NCI-H322M lung) | growth (HOP-62 NSCLC) | growth (NCI-H460 lung) | growth (HOP-92 NSCLC) | growth (NCI-H522 lung) | growth (A549/ATCC NSCLC) | growth (786-0 renal) | growth (COLO 205 colon) | growth (DU-145 prostate) | growth (K-562 leukemia) | growth (MALME-3M melanoma) | growth (MDA-MB-231 breast) | growth (RXF 393 renal) | growth (SF-268 CNS) | growth (SF-295 CNS) | growth (SF-539 CNS) | growth (UACC-257 melanoma) | growth (M14 melanoma)
O=S(=O)(NCCNc1nccc(-c2c(-c3cccc(F)c3)nc3sccn23)n1)c1ccccc1 | 56.1% | 34.5% | 51.5% | 60.2% | 25.9% | 51.5% | 43.7% | 25.2% | 47.4% | 24.2% | 40% | 23.9% | 68.5% | 66% | 64.1% | 43.5% | 47.4% | 65.5% | 65.3% | 41.4%
Nc1n[nH]c2cccc(C#Cc3cccc(C(=O)Nc4cccc(C(F)(F)F)c4)c3)c12 | 54% | 63.2% | 86.4% | 67.7% | 74.7% | 58.6% | 60.9% | 77.8% | 90.6% | 49.8% | 74.9% | 8.36% (active) | 10.4% | 53.6% | 65.9% | 56.4% | 81.6% | 39% | 73.2% | 39.2%
C=C(C)[C@@H]1CC[C@]2(C(=O)N3CCN(C)CC3)CC[C@]3(C)[C@H](CC[C@@H]4[C@@]5(C)CC[C@H](OCCC#N)C(C)(C)[C@@H]5CC[C@]43C)[C@@H]12 | 100% | 89.4% | 103% | 108% | 98.7% | 93% | 95.4% | 80% | 22% | 50.3% | 92.5% | 16.2% | 118% | 65.8% | 47.4% | 90.5% | 115% | 102% | 107% | 107%
COc1cc2nc(-c3ccc(C(F)(F)F)cc3)cc(OCCN3CCCCC3)c2cc1OC | 84.7% | 73.2% | 73.1% | 69.7% | 46.3% | 68.2% | 91.2% | 81% | 78.7% | 27.4% | 70.9% | 53.4% | 74.4% | 54.1% | 62.4% | 75.8% | 77.5% | 74.4% | 36.6% | -11.8% (active)
COc1ccc(CC(C)=C(c2ccc(OCCN3CCCCCC3)cc2)c2ccc(OCCN3CCCCCC3)cc2)cc1 | -87.9% (active) | -74.4% (active) | -99.3% (active) | -77.4% (active) | -95% (active) | -73.7% (active) | -82.4% (active) | -86% (active) | -72.1% (active) | -67.5% (active) | -96.2% (active) | -55.4% (active) | -91.9% (active) | -98.2% (active) | -82.1% (active) | -81.2% (active) | -93.3% (active) | -95.8% (active) | -76.3% (active) | -67.3% (active)
COc1cc(/C=C\C(=O)O)ccc1OCc1ccccc1 | 100% | 80.2% | 117% | 99% | 105% | 86.1% | 83.6% | 82.3% | 109% | 108% | 103% | 126% | 102% | 93.5% | 103% | 94.8% | 101% | 99.5% | 91% | 109%
CCC(CC)NCC(C)(C)O | 97.7% | 109% | 94% | 119% | 103% | 105% | 105% | 102% | 107% | 120% | 106% | 102% | 113% | 102% | 117% | 109% | 103% | 111% | 106% | 97%
COc1cc2c(=O)n(CCN(C)C)c3c4cc5c(cc4ccc3c2cc1OC)OCO5 | -20.7% (active) | -97.6% (active) | -15.7% (active) | -5.77% (active) | -31.6% (active) | -9.74% (active) | -37.9% (active) | -84.9% (active) | -58.7% (active) | -56.3% (active) | 3.59% (active) | 12.1% | -63.6% (active) | -21.6% (active) | -84.6% (active) | 0.0226% (active) | 3.79% (active) | -39.9% (active) | -33.4% (active) | -56.7% (active)
CNC(=O)c1cccc(Cn2nc(C)c(NC(=O)c3ccc(COc4ccc(C(F)(F)F)cc4C)cc3)c2C)c1 | 47.3% | 44.6% | 88% | 46.3% | 47.7% | 80% | 33% | 31.1% | 54.8% | 42.7% | 58.9% | 23.3% | 77.5% | 79.4% | 70.4% | 61.9% | 27.9% | 71.7% | 8.63% (active) | 41.6%
N#CC1=C(/N=C/c2ccccc2)Oc2c(ccc3ccccc23)C1c1ccc([N+](=O)[O-])cc1 (stereo not given) | 80.2% | 65.3% | 93.8% | 89.1% | 95.2% | 88.5% | 86.2% | 101% | 102% | 109% | 96% | 90.7% | 96.6% | 72.7% | 98.2% | 89.2% | 98.5% | 95.1% | 97.1% | 102%
COc1ccc(C(=O)CSc2nc(-c3cc(OC)ccc3OC)cc(-c3ccc(Cl)cc3)c2C#N)cc1 | 44.1% | -2.99% (active) | 67.9% | 39.9% | 25.4% | 43.9% | 27.6% | 56.5% | 23.7% | 65.2% | 65.9% | 77.9% | -6.38% (active) | 33.2% | 26.5% | 59.2% | 18.5% | 30.5% | 58% | 48.6%
Cc1cc(C)c(S(=O)(=O)Oc2ccccc2[N+](=O)[O-])c(C)c1 | 32.9% | 60% | 52.6% | 39.8% | 8.64% (active) | 38.1% | -12.5% (active) | 31.2% | 33% | 22.9% | 15.7% | 22.1% | 21% | 33.2% | 4.44% (active) | 37.2% | -7.8% (active) | -8.46% (active) | 32.4% | 14.2%
COc1ccc(C(=O)c2cc(C)c(OC)c(C)c2)c(OC)c1NC(C)=O | 29.5% | 17.4% | 42.7% | 20.3% | 3.32% (active) | 6.76% (active) | 13.4% | 18.1% | 13.7% | -5.99% (active) | 4.21% (active) | 15.5% | 58.5% | 20.9% | 10.8% | 37.9% | 13% | -13.7% (active) | 66.1% | -8.33% (active)
CC1(C)CC[C@]23CC[C@]4(C)[C@H](CC[C@@H]5[C@@]6(C)CCCNC(C)(C)[C@@H]6CC[C@]54C)[C@H]2[C@H]1OC3 | 41.2% | 34.8% | -21.4% (active) | 27.7% | -60.6% (active) | -37.2% (active) | 9.35% (active) | -45.6% (active) | -96.2% (active) | -68.2% (active) | -8.9% (active) | -39.7% (active) | -63.4% (active) | -62.8% (active) | -65.3% (active) | 38.2% | -65% (active) | 38.7% | 45.1% | -77.2% (active)
CCN(CC)CC[n+]1cc2cc(OC)c(OC)cc2c2ccc3cc4c(cc3c21)OCO4 | 3.47% (active) | 29.7% | -15.9% (active) | -4.95% (active) | -65.7% (active) | 14.7% | -19.1% (active) | -41.2% (active) | 3.36% (active) | 13.9% | 1.33% (active) | 2.65% (active) | -2.49% (active) | -19.5% (active) | -39.1% (active) | -16% (active) | -2.66% (active) | -14.7% (active) | 18% | -54.2% (active)
